Peg3 prom inh – Peg3 promoter-driven luciferase inhibitors, primary screen, cell-based, HeLa, luciferase luminescence. HeLa PEG-Prom luciferase reporter, overnight. inhibition, % at 20 µM. AID 588405, 2011. 360,000 compounds, 1.7% hits;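 active means inhibition of at least 50% at 20 µM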
CF NFkB inh – inhibitors of PAF-induced NF-kB signaling, primary screen, cell-based, GFP fluorescence, uHTS; KKLEB NF-kB-GFP reporter, GFP fluorescence overnight; 360,000 compounds, 0.86% hits; inhibition, % at 5 µM;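 active means at least 50% inhibition at 5 µM, scaled per plate between neutral and stimulator controls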;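 further: PAF is a Pseudomonas aeruginosa culture filtrate used as stimulus; plate controls were PAF-stimulated DMSO wells for no effect and unstimulated DMSO wells for full effect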
TRPM1 prom inh – inhibitors of MITF-dependent TRPM1 promoter reporter, primary screen, cell-based, SK-MEL-5, single point, luciferase. SK-MEL-5 TRPM1 promoter luciferase, 24 h. AID 488899, 2010. 330,000 compounds, 0.83% hits. inhibition, % at 12.5 µM;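 active means mean inhibition across replicates of 60% or more, whatever share of single replicates reaches that level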
KKLEB cytotox – cytotoxicity in KKLEB CF airway cells, primary screen, cytotoxicity control for CF NF-kB inhibitor project, cell-based, uHTS, fluorescence assay plates; KKLEB CF airway cells viability, ATPlite luminescence, overnight; active compounds read low; cells stimulated with P. aeruginosa culture filtrate; activity change (cytotoxicity), % at 5 µM; 360,000 compounds, 0.36% hits;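 active means corrected activity change at or below -50% at 5 µM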
HIF-2a block – HIF-2a reporter inhibitors, primary screen, luminescence, 786-0 RCC cells. 786-0 RCC cells HIF-2a reporter, luciferase luminescence, overnight. AID 624352, 2012. inhibition, % at 18.8 µM. 360,000 compounds, 0.72% hits;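 active means inhibition of the luminescence signal of 40% or more relative to plate controls, in a single-dose primary screen at 18.75 µM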
Shn3 3UTR inh – reduction of Shn3 3'UTR firefly luciferase signal, primary screen, Schnurri-3 inhibitor project, cell-based, Clone20 osteoblasts, set 2. 360,000 compounds, 0.52% hits. Clone20 osteoblast Shn3 3'UTR firefly luciferase, 24 h. inhibition, % at 12.5 µM;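 active means mean inhibition of at least 75% with every replicate also reaching 75%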;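 further: 0% = median of neutral control wells and 100% = pilot-screen positive control compound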
Mdm2-MdmX confirm – retested Mdm2-MdmX interaction blockers, confirmation, cell-based, luminescence, single concentration, set 2; shares compounds with HIF-2a block; SaOS-2 split-luciferase Mdm2/MdmX complementation; inhibition, % at 8 µM; 740 compounds, 99% hits; AID 504601, 2011;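 active means mean inhibition of the luminescence signal across two replicates at or above 26 percent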
Target sequence (O15151 whole entry, looked up): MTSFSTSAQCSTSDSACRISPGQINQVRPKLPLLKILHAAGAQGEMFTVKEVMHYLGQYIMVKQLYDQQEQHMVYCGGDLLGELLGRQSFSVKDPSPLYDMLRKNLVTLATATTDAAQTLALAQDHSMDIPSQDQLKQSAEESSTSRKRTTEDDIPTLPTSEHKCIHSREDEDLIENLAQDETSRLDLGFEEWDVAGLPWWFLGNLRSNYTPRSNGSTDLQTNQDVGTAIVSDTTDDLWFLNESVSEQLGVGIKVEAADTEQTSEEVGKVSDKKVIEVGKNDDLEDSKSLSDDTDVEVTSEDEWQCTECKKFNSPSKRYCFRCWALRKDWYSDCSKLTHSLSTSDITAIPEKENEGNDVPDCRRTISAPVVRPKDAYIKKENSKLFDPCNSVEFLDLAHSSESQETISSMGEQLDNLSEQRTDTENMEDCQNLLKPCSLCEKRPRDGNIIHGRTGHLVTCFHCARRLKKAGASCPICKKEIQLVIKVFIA
Target sequence (Q00987 whole entry, looked up): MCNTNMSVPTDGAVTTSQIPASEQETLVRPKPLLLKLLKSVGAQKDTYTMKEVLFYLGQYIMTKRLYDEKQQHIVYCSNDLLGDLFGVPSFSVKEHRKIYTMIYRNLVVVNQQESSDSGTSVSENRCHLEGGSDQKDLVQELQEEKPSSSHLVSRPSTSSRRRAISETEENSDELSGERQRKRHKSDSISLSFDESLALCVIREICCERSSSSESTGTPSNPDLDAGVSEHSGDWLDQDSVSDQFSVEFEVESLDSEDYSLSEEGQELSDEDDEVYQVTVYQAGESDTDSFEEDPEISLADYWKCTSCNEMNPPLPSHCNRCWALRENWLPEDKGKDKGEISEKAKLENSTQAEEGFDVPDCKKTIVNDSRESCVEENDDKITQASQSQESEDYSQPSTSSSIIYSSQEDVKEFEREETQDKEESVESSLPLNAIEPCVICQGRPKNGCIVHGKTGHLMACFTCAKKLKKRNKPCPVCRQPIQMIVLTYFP
HIF-2a conf – HIF-2a reporter inhibitor retest, confirmation, luminescence, 786-0 RCC cells; shares compounds with HIF-2a block; HIF-2a luciferase reporter luminescence, overnight; inhibition, % at 18.8 µM; 1,800 compounds, 56% hits;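 active means mean inhibition across four replicates of at least 40 percent at the single tested concentration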
HIF-1a counter – HIF-1a luciferase reporter signal reduction – MiaPaCa-2 cells, single concentration, counter-screen for HIF-2a inhibitor project, confirmation; shares compounds with HIF-2a block; MiaPaCa-2 HIF-1a luciferase reporter, desferoxamine, overnight; inhibition, % at 18.8 µM; 1,800 compounds, 72% hits;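 active means mean inhibition of the reporter signal across four replicates at the single tested dose of 50% or more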
Active calls of the source: *. In the library only some 2.8% were active in any assay of this set; here they are far more common.

For O=P1(NCCCl)OCCCN1CCCl (stereo not drawn) the results were Peg3 prom inh -6, CF NFkB inh 6, TRPM1 prom inh -11, KKLEB cytotox 3, HIF-2a block 6 and Shn3 3UTR inh -6.
C[C@@H]1O[C@@H](O[C@@H]2C=C3CC[C@@H]4C(CC[C@]5(C)[C@@H](c6ccc(=O)oc6)CC[C@]45O)[C@@]3(C)CC2)[C@H](O)[C@H](O)[C@H]1O (stereo partly drawn) was read as Peg3 prom inh 107*, CF NFkB inh 89*, TRPM1 prom inh 83*, KKLEB cytotox -76*, HIF-2a block 86*, Shn3 3UTR inh 3, HIF-2a conf 46* and HIF-1a counter 105*.
`CC(=NCCC1=CCCCC1)c1c(O)n(-c2ccccc2)c(=O)[nH]c1=O` gave Peg3 prom inh -9, CF NFkB inh 13, KKLEB cytotox -7, HIF-2a block -20 and Shn3 3UTR inh 15.
For O=C(c1ccc(Cl)cc1)C1CCCN(C2CCSCC2)C1 (stereo not drawn) the results were Peg3 prom inh 14, CF NFkB inh 0, TRPM1 prom inh -8, KKLEB cytotox -9, HIF-2a block 10 and Shn3 3UTR inh -19.
`O=Cc1cn(Cc2cccc([N+](=O)[O-])c2)c2ccccc12` gave Peg3 prom inh 101*, CF NFkB inh 38, TRPM1 prom inh 24, KKLEB cytotox -40, HIF-2a block 46*, Shn3 3UTR inh 34, HIF-2a conf 63* and HIF-1a counter -8.
`Nc1ncnc2c1ccn2[C@@H]1O[C@H](CO)[C@@H](O)[C@H]1O` gave Peg3 prom inh 100*, CF NFkB inh 87*, KKLEB cytotox -97*, HIF-2a block 35*, Shn3 3UTR inh 96*, Mdm2-MdmX confirm 103*, HIF-2a conf 29 and HIF-1a counter 103*.
For O=C1Nc2ccccc2/C1=C/c1cnc[nH]1 the results were Peg3 prom inh -11, CF NFkB inh 12, TRPM1 prom inh 17, KKLEB cytotox 18, HIF-2a block -202 and Shn3 3UTR inh -5.
Screening CN(N)N=Nc1nc2c([nH]1)c(=O)n(C)c(=O)n2C returned Peg3 prom inh 4, CF NFkB inh 5, TRPM1 prom inh -3, KKLEB cytotox 2, HIF-2a block 8 and Shn3 3UTR inh 0.
Screening N=C(N)c1c(O)n(C2CCCCC2)c(=O)n(C2CCCCC2)c1=O returned Peg3 prom inh 77*, CF NFkB inh 27, TRPM1 prom inh 20, KKLEB cytotox -20, HIF-2a block 52*, Shn3 3UTR inh 45, HIF-2a conf 24 and HIF-1a counter 97*.
C[C@H]1CCC/C=C/[C@@H]2C[C@H](O)C[C@H]2[C@H](O)/C=C/C(=O)O1 was read as Peg3 prom inh 43, CF NFkB inh 76*, TRPM1 prom inh 81*, KKLEB cytotox 17, HIF-2a block 60*, Shn3 3UTR inh 97*, Mdm2-MdmX confirm 96*, HIF-2a conf 43* and HIF-1a counter 75*.
`C=CCCC[C@@H]1OC(=O)CNC(=O)C([C@@H](C)CC)NC(=O)[C@@H]2CCCN2C(=O)C([C@@H](C)CC)OC(=O)[C@H](Cc2ccccc2)N(C)C(=O)[C@H](C(C)C)NC(=O)C1(C)C` (stereo partly drawn) gave Peg3 prom inh 15, CF NFkB inh -24, KKLEB cytotox 4, HIF-2a block 82*, Shn3 3UTR inh 5, HIF-2a conf -13 and HIF-1a counter 104*.
COC(=O)C1=C(c2ccc(OC)c(OC)c2)C[C@@H]2CC[C@H]1N2C(=O)NC1CCCCC1 was read as Peg3 prom inh 1, CF NFkB inh -26, TRPM1 prom inh 6, KKLEB cytotox 0, HIF-2a block 13 and Shn3 3UTR inh -3.
For CCCCN=C[C@]12CCC(O)CC1(O)CCC1[C@@H]2CC[C@]2(C)[C@H](C3C=CC(=O)O3)CCC12O (stereo partly drawn) the results were Peg3 prom inh 107*, CF NFkB inh 99*, TRPM1 prom inh 78*, KKLEB cytotox -72*, HIF-2a block 55*, Shn3 3UTR inh -31, Mdm2-MdmX confirm 82*, HIF-2a conf 21 and HIF-1a counter 104*.
Screening CCOC(=O)[C@]12Cc3cc(Cl)ccc3[C@H]1N(C(C)C)C(=O)c1ccccc12 returned HIF-2a block 90*, HIF-2a conf 95* and HIF-1a counter 104*.
`CCC(C)C1NC(=O)C(NC(=O)C(CC(C)C)N(C)C(=O)C2CCCN2C(=O)C(C)O)C(C)OC(=O)C(Cc2ccc(OC)cc2)N(C)C(=O)C2CCCN2C(=O)C(CC(C)C)NC(=O)[C@H](C)C(=O)[C@H](C(C)C)OC(=O)CC1O` (stereo partly drawn) gave Peg3 prom inh 100*, CF NFkB inh 94*, TRPM1 prom inh 105*, KKLEB cytotox -70*, HIF-2a block 83*, Shn3 3UTR inh 99*, HIF-2a conf 79* and HIF-1a counter 100*.
`O=c1c2ccccc2nc(/C=C/c2ccc([N+](=O)[O-])o2)n1-c1ccc(O)cc1` gave Peg3 prom inh 103*, CF NFkB inh 12, TRPM1 prom inh 94*, KKLEB cytotox 1, HIF-2a block 67*, Shn3 3UTR inh 98*, HIF-2a conf 2 and HIF-1a counter 105*.
`COc1ccc2[nH]c(C)c(CCNCc3cccnc3)c2c1` gave Peg3 prom inh 11, CF NFkB inh -5, TRPM1 prom inh 14, KKLEB cytotox -2, HIF-2a block 8 and Shn3 3UTR inh 8.
`CCOP(=O)(OCC)OCC` gave Peg3 prom inh -10, CF NFkB inh -12, TRPM1 prom inh 2, KKLEB cytotox -1, HIF-2a block 3 and Shn3 3UTR inh 3.
COC(=O)C1=C(c2cccc(OCc3ccccc3)c2)C[C@@H]2CC[C@H]1N2C(=O)NCc1ccccc1C(F)(F)F was read as Peg3 prom inh 15, CF NFkB inh 13, TRPM1 prom inh 3, KKLEB cytotox -1, HIF-2a block 15 and Shn3 3UTR inh 36.
`C(#CCN1CCCC1)CN1CCCC1` gave Peg3 prom inh -6, CF NFkB inh -18, TRPM1 prom inh -32, KKLEB cytotox 26, HIF-2a block 16 and Shn3 3UTR inh -20.
`CCOC(=O)[C@]12Cc3cc(Cl)ccc3[C@H]1N(C1CCCCC1)C(=O)c1ccccc12` gave HIF-2a block 85*, HIF-2a conf 97* and HIF-1a counter 105*.
